Screen size: about 52,000 compounds; about 4,300 (8.3%) were called active. This is one part of a sample in which actives are shown more often than they occur. A number with no mark means an inactive call. Rule as the data show it: active = survival mostly below about 52% (no sharp cut-off); inactive = mostly above about 56%.
system: DeltatarO mutant; assay: S. aureus survival, RN4220 and DeltatarO strains – OD600, teichoic acid synthesis inhibitors, primary screen (AID 463173); conditions: S. aureus RN4220 wild type/DeltatarO growth, OD600, 18 h, hits give low values, screened at 18.75 µg/mL (by protocol)

How did the survival turn out when `COc1ccc(NC(=O)C2CCN(S(=O)(=O)c3c(C)noc3/C=C/c3ccc(C)cc3)CC2)cc1Cl` was run?
Its survival is 82%.

How did the survival turn out when `Cc1cc(C)c(NC(=O)c2cc(CN3CCOCC3)on2)c(C)c1` was run?
The survival was 70%.

With `Cc1ccc(Cl)cc1N1CCN(C(=O)C2CCN(S(=O)(=O)c3cn(C)cn3)CC2)CC1` as the molecule, how does the survival read?
The survival was 98%.

With `O=C(Oc1ccccc1Cl)c1cc(-c2ccc3c(c2)OCCO3)on1` as the molecule, how does the survival read?
The survival was -2% (active).

How did the survival turn out when `CCOC(=O)c1cc2oc(C)cc2n1CC(=O)N(C)C1CCCCC1` was run?
The survival was 92%.

How did the survival turn out when `CCc1ccc(-n2nc3cc(C)c(NC(=O)c4cc(Cl)ccc4OC)cc3n2)cc1` was run?
Its survival is 86%.

How did the survival turn out when `CCOc1ccc(CNC(=O)c2nn(-c3ccc(OC)cc3)c(=O)c3c2c2ccccc2n3C)cc1` was run?
The survival was 101%.

Which survival does the source give for `Cc1ccc(-n2ncc3c(NCCCN(C)C)ncnc32)cc1Cl` here?
The survival was 95%.

How did the survival turn out when `Cc1ccc(Oc2nc3c(c(=O)n(Cc4ccccc4Cl)c(=O)n3C)n2C)cc1C` was run?
The survival was 61%.

`CCC(=O)OCCCNc1nc(-c2ccc(Cl)cc2)nc2ccccc12` was tested. Which survival did it give?
The survival was -2% (active).

How did the survival turn out when `COc1ccc(N2CC(NC(=O)/C=C\c3ccc(OC)c(OC)c3)CC2=O)cc1` (centres undefined) was run?
Its survival is 55%.

For `CCn1c(=O)cc(OCC(=O)N(C)c2ccc(OC)cc2)c2ccccc21`, which survival is on record?
The survival was 72%.

How did the survival turn out when `Cc1nc2ccn(Cc3ccccc3)c(=O)c2cc1C(=O)N1CCN(c2ccc(F)cc2)CC1` was run?
The survival was 95%.

With `COCc1cc(C)nc2sc3c(c12)NC(c1ccc(O)cc1)N(c1ccc(OC)cc1)C3=O` (centres undefined) as the molecule, how does the survival read?
The survival was 76%.

How did the survival turn out when `Cc1cc(Nc2cc(Cl)ccc2C)n2nc(-c3ccccc3)nc2n1` was run?
Its survival is 49%.

Which survival does the source give for `CCc1cccc(NC(=O)c2cc(-c3ccccc3)n[nH]2)c1` here?
Its survival is 90%.

`COc1cccc(C(=O)Nc2nc3nc(C)c(Cc4ccccc4)c(=O)n3[nH]2)c1` was tested. Which survival did it give?
Its survival is 104%.

How did the survival turn out when `CCN1CCN(Cc2c(O)ccc3c(=O)c(Oc4ccccc4C(C)C)c(C(F)(F)F)oc23)CC1` was run?
Its survival is 51% (active).

Which survival does the source give for `COc1ccc(NC(=O)CSc2nccn2Cc2ccco2)cc1OC` here?
The survival was 73%.

How did the survival turn out when `Cc1cc(N2CCN(c3ccc(F)cc3)CC2)n2nc(-c3ccc(Cl)cc3)nc2n1` was run?
The survival was 49%.

How did the survival turn out when `COC(=O)c1ccc(C2c3c(-c4ccccc4O)n[nH]c3C(=O)N2Cc2cccnc2)cc1` (centres undefined) was run?
The survival was 72%.

Which survival does the source give for `CCOc1ccc(N2CC(c3nc4ccccc4n3Cc3cccc(Cl)c3)CC2=O)cc1` (centres undefined) here?
The survival was 37% (active).

Which survival does the source give for `CC1CCN(CC(=O)O)CC1` here?
The survival was 99%.

`Cc1ccc(-n2nc(CO)c(C(=O)NC(C)c3ccccc3)n2)cc1C` (centres undefined) was tested. Which survival did it give?
The survival was 41% (active).

With `COCCNC(=O)CSc1nc2cc3c(cc2c(=O)n1CCCC(=O)NCc1ccc(OC)cc1)OCO3` as the molecule, how does the survival read?
The survival was 84%.

`Nc1ccc2nc(C(F)(F)F)[nH]c2c1` was tested. Which survival did it give?
The survival was 95%.

`CCCN1CC=C2C(C#N)=C(N)C(C#N)(C#N)C(c3ccc(F)cc3F)C2C1` (centres undefined) was tested. Which survival did it give?
The survival was 77%.

With `Cc1ccc(-c2[nH]c3ccccc3c2SCCNC(=O)c2ccc(S(=O)(=O)N(C)C)cc2)cc1` as the molecule, how does the survival read?
Its survival is 105%.

For `Cc1cc2ncn(CCC(=O)NC(C)(C)C)c2cc1C`, which survival is on record?
Its survival is 95%.

Which survival does the source give for `CC1=C(C(=O)Nc2ccc(C)cc2C)C(c2ccc([N+](=O)[O-])cc2)n2ncc(C(=O)Nc3ccc(F)cc3)c2N1` (centres undefined) here?
The survival was 101%.

For `COC(=O)CC1Oc2ccc(Cl)cc2-n2cc(-c3ccccc3)nc21` (centres undefined), which survival is on record?
Its survival is 63%.

With `Clc1ccccc1OCCSc1nnc(-c2cccs2)o1` as the molecule, how does the survival read?
Its survival is 43%.

Which survival does the source give for `COc1ccccc1N1CCN(c2cc(N3CCCC3)nc(C)n2)CC1` here?
Its survival is 98%.

Which survival does the source give for `CCN(c1ccccc1)c1ncnc2c1cnn2-c1ccc(OC)cc1` here?
The survival was 52% (active).

Which survival does the source give for `COc1cc(NC(=O)Cn2c(=O)n(Cc3ccco3)c(=O)c3oc4ccccc4c32)cc(OC)c1` here?
Its survival is 38% (active).

How did the survival turn out when `CCOc1ccc(N2CC(NC(=O)Cc3ccccc3)CC2=O)cc1` (centres undefined) was run?
The survival was 135%.

With `Cc1cccc(OCCn2c(-c3ccc(Cl)cc3)nc3ccccc3c2=O)c1` as the molecule, how does the survival read?
The survival was 105%.

How did the survival turn out when `CCn1c2c(c(=O)n3ncc(C(=O)Nc4ccc(Cl)cc4C)c13)CN(Cc1ccc(OC)cc1)CC2` was run?
Its survival is 87%.

How did the survival turn out when `CCOCCc1nn2c(=O)cc(COC(=O)c3ccc(NC(=O)c4ccc(F)cc4)cc3)nc2s1` was run?
The survival was 32% (active).

For `CCC(C(=O)NCc1ccco1)n1nc(C)c2c(C)n(-c3ccc(C)cc3)nc2c1=O` (centres undefined), which survival is on record?
The survival was 73%.

How did the survival turn out when `COc1ccc(NC(=O)Cn2nc(-c3ccccc3)c3cnc4ccc(C)cc4c32)cc1` was run?
Its survival is 63%.

How did the survival turn out when `O=C1C=C(N2CCCCC2)C2(CCCCC2)O1` was run?
The survival was 106%.

Which survival does the source give for `CCOC(=O)COc1ccc(CC)cc1C(=O)c1ccn2nc(-c3ccc(C)cc3)cc2n1` here?
The survival was 75%.

With `COc1ccccc1CNC(=O)Cn1c(=O)oc2cc(S(=O)(=O)N3CCC(C)CC3)ccc21` as the molecule, how does the survival read?
The survival was 143%.

With `COc1ccc(-c2nc3ccccc3o2)cc1NC(=O)CSc1ccc(Cl)cc1` as the molecule, how does the survival read?
The survival was 72%.

`CCOC(=O)c1sc(N2C(=O)c3oc4cc(C)c(C)cc4c(=O)c3C2c2cccc(O)c2)nc1C` (centres undefined) was tested. Which survival did it give?
Its survival is 78%.

`Cc1c(Cl)cccc1-c1ccc(CNCCSc2nnnn2-c2ccccc2)o1` was tested. Which survival did it give?
The survival was 62%.

How did the survival turn out when `CC(C)OC(=O)c1ccc(Cn2nnc3sc4c(c3c2=O)CCCC4)cc1` was run?
The survival was 20% (active).

With `COc1ccccc1NC(=O)C1=C(C)Nc2nc(CCCO)nn2C1c1cccc(O)c1` (centres undefined) as the molecule, how does the survival read?
Its survival is 144%.

With `Cc1ccccc1C(=O)Nc1ccc(C(=O)OCc2cc(=O)n3c4c(sc3n2)CCCC4)cc1` as the molecule, how does the survival read?
Its survival is 118%.

With `CCCOc1ccc(CNC(=O)C2CCN(C(=O)c3sccc3-n3cccc3)CC2)cc1` as the molecule, how does the survival read?
The survival was 79%.

How did the survival turn out when `Cc1ccc(C(=O)c2cn(CC(=O)Nc3ccc(C)cc3Cl)c3nc(C)ccc3c2=O)cc1` was run?
Its survival is 99%.

With `Cc1ccc(NC(=O)CC2Nc3ccccc3NC2=O)cc1C` (centres undefined) as the molecule, how does the survival read?
The survival was 58%.

Which survival does the source give for `Cc1cc(F)ccc1Nc1nc2ccccc2n2nnnc12` here?
Its survival is 111%.

With `O=C(Nc1ccc2nc(SCCOc3ccccc3Cl)sc2c1)c1ccc2c(c1)OCO2` as the molecule, how does the survival read?
The survival was 68%.

For `COc1ccc(Br)c2c1-c1nc(NC(=O)c3ccccc3SC)sc1C2`, which survival is on record?
The survival was 105%.

For `CCOCCc1nn2c(=O)cc(COC(=O)c3ccc(NC(=O)C4CCCCC4)cc3)nc2s1`, which survival is on record?
The survival was 70%.

`CCOc1ccc(NC(=O)Nc2ccc3snnc3c2)cc1` was tested. Which survival did it give?
Its survival is 110%.

Which survival does the source give for `COc1ccc(/C=C/C(=O)Nc2ccc3nc(N4CCC(C)CC4)cc(C)c3c2)cc1OC` here?
The survival was 51%.

How did the survival turn out when `CCCN(C(=O)c1cc2c(=O)n(CC)c3ccccc3c2s1)c1ccccc1F` was run?
Its survival is 64%.

With `Cn1cc(S(=O)(=O)N2CCCC2)cc1C(=O)N1CCN(c2cccc(Cl)c2)CC1` as the molecule, how does the survival read?
The survival was 73%.

How did the survival turn out when `Cc1cc(C)nc(NC(N)=NC(C)c2ccccc2)n1` (centres undefined) was run?
Its survival is 20% (active).

How did the survival turn out when `O=C(CSc1cn(CCNC(=O)c2c(F)cccc2F)c2ccccc12)Nc1ccc(F)cc1` was run?
The survival was 128%.

For `O=C(NCCCN1CCOCC1)c1ccc2c(c1)N(Cc1ccccc1)C(=O)c1ccccc1S2`, which survival is on record?
Its survival is 98%.

With `O=C(NCCc1ccc(Cl)cc1)c1cc(-c2ccc(Cl)cc2)n[nH]1` as the molecule, how does the survival read?
Its survival is 68%.

How did the survival turn out when `CC(C)NC(=O)CCC(=O)N1Cc2ccccc2Oc2ncccc21` was run?
The survival was 0% (active).

For `Cc1cccc(C(=O)Nc2ccc(OCc3cc(=O)n4ccsc4n3)cc2)c1`, which survival is on record?
The survival was 101%.

For `COc1ccc(-c2[nH]c3c(c2-c2c(-n4cccc4)n(C)c(=O)[nH]c2=O)c(=O)[nH]c(=O)n3C)cc1F`, which survival is on record?
Its survival is 63%.

For `COc1cc(NC(=O)C2CCCN(S(=O)(=O)c3ccc4c(c3)CCCC(=O)N4)C2)cc(OC)c1` (centres undefined), which survival is on record?
The survival was 94%.

Which survival does the source give for `O=C(CSc1nnc2c(n1)[nH]c1ccccc12)Nc1ccccc1` here?
The survival was 89%.

For `NC(=O)c1c(NC(=O)CS(=O)(=O)c2ccc(Cl)cc2)sc2c1CCCCC2`, which survival is on record?
Its survival is 82%.

For `COc1ccc(Cl)cc1NC(=O)NCCn1c(=O)oc2ccc(C)cc21`, which survival is on record?
The survival was 46% (active).

With `CCCCNC(=O)c1cnc2c(-c3ccc(OCC)c(OCC)c3)c(C)nn2c1-c1ccccc1` as the molecule, how does the survival read?
Its survival is 73%.

Which survival does the source give for `COc1ccc(-c2cc(C(F)(F)F)nc(SCC(=O)NCc3ccc(F)cc3)n2)cc1` here?
The survival was 74%.

Which survival does the source give for `CCc1cc2c(cc3c(=O)n(CC(=O)N4CCC(C)CC4)nc(CC)n32)s1` here?
The survival was 41% (active).

How did the survival turn out when `CCN(c1ccccc1)S(=O)(=O)c1nnc(NC(=O)c2ccco2)s1` was run?
The survival was 39% (active).

For `CCCCNC(=O)CCCn1c(=O)c2ccccc2n(Cc2c(C)cc(C)cc2C)c1=O`, which survival is on record?
The survival was 90%.

`COCCn1c(C)cc(O)c(C(c2ccc(OC)cc2)N2CCCCC2)c1=O` (centres undefined) was tested. Which survival did it give?
Its survival is 83%.

Which survival does the source give for `CCS(=O)(=O)N1CCc2cc(C(=O)NCCc3ccc(OC)c(OC)c3)ccc21` here?
The survival was 69%.

`COc1cccc(N2C(=O)CSC23C(=O)N(Cc2ccccc2)c2ccccc23)c1` (centres undefined) was tested. Which survival did it give?
Its survival is 80%.

With `CCOc1ccc2nc(N3CCCC(C(=O)NCCc4ccc(C)cc4)C3)sc2c1` (centres undefined) as the molecule, how does the survival read?
The survival was 64%.

How did the survival turn out when `Cn1c(=O)c2cc(C(=O)NCCCN3CCN(c4cccc(Cl)c4)CC3)sc2c2ccccc21` was run?
Its survival is 48%.

Which survival does the source give for `CCOc1ccccc1NC(=O)C1CCCN(S(=O)(=O)c2c(C)[nH]c(=O)[nH]c2=O)C1` (centres undefined) here?
The survival was 88%.

How did the survival turn out when `COc1cccc(C(=O)n2nc(-c3cccnc3)nc2NCc2ccc(F)cc2)c1` was run?
The survival was 71%.

With `Cc1c(Cl)cccc1-n1c(CCC(=O)O)ccc1-c1cccs1` as the molecule, how does the survival read?
The survival was 35% (active).

With `CC(=O)Nc1ccc(Nc2c(CCC(C)C)c(C)c(C#N)c3nc4ccccc4n23)cc1` as the molecule, how does the survival read?
Its survival is 136%.

How did the survival turn out when `CCCN1C(=O)C(Cc2nc3ccccc3c(=O)n2CC)c2cc(Br)ccc21` (centres undefined) was run?
The survival was 34% (active).

For `Cc1nc2sc(C(=O)Nc3ccc(F)cc3)c(N)c2c(-c2ccc(Br)cc2)c1C(=O)Nc1ccc(Cl)cc1`, which survival is on record?
Its survival is 80%.

Which survival does the source give for `CCc1ccc(CNC(=O)c2ccc(-n3c(C)cc4c3CCC(C)C4)cc2)cc1` (centres undefined) here?
Its survival is 123%.

Which survival does the source give for `Cc1ccc(CNC(=O)CN2C(=O)CSc3c2c(C)nn3-c2ccccc2)cc1` here?
The survival was 89%.

Which survival does the source give for `CSc1ncc(Cl)c(C(=O)NCc2ccc(C)cc2)n1` here?
The survival was 84%.

`Cn1cc(C(=O)O)c(=O)c2ccccc21` was tested. Which survival did it give?
The survival was 80%.

How did the survival turn out when `CCOc1ccc(-c2cn3c(n2)sc2cc(C(=O)NCCC4=CCCCC4)ccc23)cc1` was run?
The survival was 87%.

With `CCOCCCn1c(SCC(=O)Nc2cc(C)ccc2C)nc2c(oc3ccccc32)c1=O` as the molecule, how does the survival read?
Its survival is 90%.

— PubChem BioAssay AID463173 (ICCB-Longwood Screening Facility, Harvard Medical School, 2010)
